Measurements reported in PubChem BioAssay (NCATS).
Values joined by “and” are separate entries in the source; they are usually repeats but may differ in a detail not shown here. Equal values may be shown once. Results filed as inconclusive are left out. Active and inactive are the calls of the source. Unless noted, calls come from the whole dose curve; as a rule, active = well fitted curve in the direction sought with a large enough effect; inconclusive = small, poorly fitted or top-dose-only effect, or another doubt; inactive = no such curve, though single readings can be large; an effect the other way counts as inactive or inconclusive.

What was measured:
[1] = biological target: Cellular tumor antigen p53 (Homo sapiens) (UniProt P04637); experiment: Primary qHTS for small molecule compounds that upregulate eGFP-tagged delta133p53alpha (in N-terminal) cells. (AID 2060322); details: NCI-H358 eGFP-delta133p53alpha fluorescence, 24 h; activation: active compounds read high;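 note: series mostly up to about 56 µM; 0% = DMSO vehicle and 100% = reference activator; nearly all actives have a fitted effect of over 75% in size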
Cellular tumor antigen p53 (Homo sapiens), sequence (P04637 whole entry, looked up): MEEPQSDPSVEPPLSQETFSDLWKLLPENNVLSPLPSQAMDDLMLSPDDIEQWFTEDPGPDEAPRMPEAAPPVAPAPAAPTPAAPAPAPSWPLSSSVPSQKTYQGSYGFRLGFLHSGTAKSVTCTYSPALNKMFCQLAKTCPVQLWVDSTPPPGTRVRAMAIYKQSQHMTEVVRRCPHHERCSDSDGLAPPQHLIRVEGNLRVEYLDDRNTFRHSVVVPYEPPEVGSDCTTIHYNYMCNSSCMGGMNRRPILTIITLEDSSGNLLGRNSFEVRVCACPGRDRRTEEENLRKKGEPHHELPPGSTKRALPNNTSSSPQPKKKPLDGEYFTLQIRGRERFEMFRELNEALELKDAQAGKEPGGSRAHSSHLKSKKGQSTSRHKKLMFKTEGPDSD
Method in brief: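 NCI-H358 cells pre-induced 24 h with 10 ng/ml doxycycline to express N-terminal eGFP-delta133p53alpha, then dosed 24 h at 37C without doxycycline; fixed, Hoechst-stained, GFP intensity by laser scanning cytometry, normalized to DMSO (0%) and 57.5 uM 5-azacytidine (100%).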

[2] = biological target: Cellular tumor antigen p53 (Homo sapiens) (UniProt P04637); experiment: Primary qHTS for small molecule compounds that upregulate eGFP-tagged delta133p53alpha (in C-terminal) cells. (AID 2060324);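 note: 0% = DMSO wells and 100% = 57.5 µM 5-azacytidine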
Method in brief: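 NCI-H358 cells with doxycycline-inducible D133p53a-eGFP (C-terminal tag), pre-induced 24 h with 100 ng/ml doxycycline, plated 800/well in doxycycline-free medium and treated 24 h at 37 °C with compound titrations. Cells were then fixed and Hoechst-stained, and GFP intensity was read by laser scanning cytometry.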

[3] = biological target: Aldehyde dehydrogenase, mitochondrial (Homo sapiens) (UniProt P05091); experiment: qHTS for Inhibitors of the Aldehyde Dehydrogenase Family (ALDH2) Validation screens (AID 2061302; active = well fitted inhibition curve with a large enough effect; title and protocol of this record describe different tests;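 note: plate controls were DMSO vehicle for no effect and maximal DPI positive control response for full effect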)
[4] = biological target: Retinaldehyde dehydrogenase 3 (Homo sapiens) (UniProt P47895); experiment: qHTS for Inhibitors of the Aldehyde Dehydrogenase Family (ALDH1A3) Validation screen (AID 2061312); note: % is set by controls: 0 for no effect and ±100 for the full control effect; nearly all actives have a fitted effect of over 45% in size

CC(=O)N[C@@H](CS)C(=O)O
inactive: activation [1] 11.9% and -21.2% | Potency [2] | Potency [3] | Potency [4]

CC(N)(C(=O)O)c1ccc(C(=O)O)cc1 (stereo not drawn)
inactive: activation [1] 7.46% | Potency [2] | Potency [3] | Potency [4]

Nc1nc(N)c2nc(-c3ccccc3)c(N)nc2n1
inactive: activation [1] -26.6% and -1.16% | Potency [2] | Potency [3] | Potency [4]

COc1ccccc1N1CCN(CCCCN2C(=O)c3ccccc3C2=O)CC1
inactive: activation [1] -14.4% | Potency [2] | Potency [3] | Potency [4]

NC(=O)CC[C@H](N)C(=O)O
inactive: activation [1] 18.7% | Potency [2] | Potency [3] | Potency [4]

CC(=O)c1ccc2c(c1)N(CCCN(C)C)c1ccccc1S2
inactive: activation [1] 3.95% and -33.1% | Potency [2] | Potency [3] | Potency [4]

C[C@H](Cc1ccccc1)Nc1ncnc2c1ncn2[C@@H]1O[C@H](CO)[C@@H](O)[C@H]1O
inactive: activation [1] -29.5% | Potency [2] | Potency [3] | Potency [4]

C[N+]1(C)C2CC(OC(=O)[C@H](CO)c3ccccc3)CC1C1OC12 (stereo partly drawn)
inactive: activation [1] 4.68% and -6.58% | Potency [2] | Potency [3] | Potency [4]

[Li+]
inactive: activation [1] -7.03% | Potency [2] | Potency [3] | Potency [4]

COc1ccc2c(c1)c(CC(=O)O)c(C)n2Cc1ccc(Cl)cc1
inactive: activation [1] -32.5% | Potency [2] | Potency [3] | Potency [4]

CCCn1c(=O)[nH]c(=O)c2[nH]cnc21
inactive: activation [1] 24.9% | Potency [2] | Potency [3] | Potency [4]

NC(=Nc1ccccc1)NC(=O)c1nc(Cl)c(N)nc1N
inactive: activation [1] -28.9% | Potency [2] | Potency [3] | Potency [4]

CCc1cccc(N(C)C(N)=Nc2cccc3ccccc23)c1
inactive: activation [1] 19.2% | Potency [2] | Potency [3] | Potency [4]

CC(N)(Cc1ccc(O)cc1)C(=O)O (stereo not drawn)
inactive: activation [1] -18.1% | Potency [2] | Potency [3] | Potency [4]

CCCCNc1c(C(=O)OCC)c(C)nc2c1cnn2CC
inactive: activation [1] 8.47% and 3.05% | Potency [2] | Potency [3] | Potency [4]

CC1CC2C3CCC4=CC(=O)C=C[C@]4(C)[C@@]3(F)[C@@H](O)C[C@]2(C)[C@@]1(O)C(=O)CO (stereo partly drawn)
inactive: activation [1] -4.86% and -24.4% | Potency [2] | Potency [3] | Potency [4]

COc1cc(C(O)CO)ccc1O (stereo not drawn)
inactive: activation [1] -14% | Potency [2] | Potency [3] | Potency [4]

CCOC(=O)C12CC1/C(=N/O)c1ccccc1O2 (stereo not drawn)
inactive: activation [1] -19.2% | Potency [2] | Potency [3] | Potency [4]

COc1ccc(C(=O)NCc2cccnc2)cc1C(=O)NCc1cccnc1
inactive: activation [1] -12.6% | Potency [2] | Potency [3] | Potency [4]

COC(=O)C(N)Cc1ccc(Cl)cc1 (stereo not drawn)
inactive: activation [1] -12% | Potency [2] | Potency [3] | Potency [4]

Cn1c(=O)c2[nH]c(C3CCCC3)nc2n(C)c1=O
inactive: activation [1] 3.95% | Potency [2] | Potency [3] | Potency [4]

CC(=O)OC(C)C[N+](C)(C)C (stereo not drawn)
inactive: activation [1] 10.7% and 1.73% | Potency [2] | Potency [3] | Potency [4]
